From PubChem BioAssay (EPA / NIEHS)
Values joined by “and” are separate entries in the source; they are usually repeats but may differ in a detail not shown here. Equal values may be shown once. Results filed as inconclusive are left out. Some compounds were tested as several samples or in several runs, with calls that do not always agree. Active and inactive are the calls of the source. The calls were made as follows, unless noted: active = hit-call score of the fitted dose curve at least 0.9, where 1 is the maximum; inactive = score below 0.9.

Columns and labels:
[1] = CCTE_Shafer_MEA_acute_network_burst_percentage: CCTE's Neural Acute Assay for Percentage of Network Bursts, Shafer Lab (AID 2284022);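 also: curves fitted for loss so actives lower network burst percentage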;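 as to outcome: rat primary cortical neuron networks on multiwell MEA recorded 40 min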
Outline: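 Rat cortical cultures, DIV 13/15; 20 min equilibration, 40 min baseline, compound 0.03-40 uM, 40 min recording, 37 C. Spikes: 300-5000 Hz band-pass, threshold 8x rms noise. Readout: % change in network-burst spike fraction; loss direction vs DMSO.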

[2] = CCTE_Shafer_MEA_acute_cross_correlation_area: CCTE's Neural Acute Assay for Area of Cross Correlation, Shafer Lab (AID 2284024);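 also: rat primary cortical neuron networks on 48-well MEA at DIV 13 or 15 with 40 min exposure; area under pooled inter-electrode spike cross-correlation near zero lag as percent change from own baseline; curves fitted for loss of cross-correlation area so actives lower synchrony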
Outline: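 Rat cortical cultures, DIV 13/15, MEA; spikes detected at 8x rms noise (300-5000 Hz band-pass). Compound 0.03-40 uM, ≥3 wells each. Readout: % change in pooled inter-electrode cross-correlation area vs own baseline; DMSO negative control.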

[3] = CCTE_Shafer_MEA_acute_cross_correlation_HWHM: CCTE's Neural Acute Assay for Cross Correlation at Half Width at Half Maximum, Shafer Lab (AID 2284026);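 also: spontaneous network firing of rat primary cortical neurons on multiwell microelectrode arrays; percent change per well from pre-dose baseline in spike cross-correlogram half width; hits are a decrease in cross-correlogram half width relative to DMSO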
Outline: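 Read-out: half width at half maximum of action-potential cross-correlogram, percent change versus pre-treatment baseline, fitted in loss direction against DMSO. Rat cortical cultures, DIV 13 or 15, dosed 0.03-40 uM, 40-min recordings at 37 C.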

[4] = CCTE_Shafer_MEA_dev_firing_rate_mean: CCTE's Neural Network Formation Assay for Mean Firing Rate, Shafer Lab (AID 2284031);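 as to AC50: curve fitted for loss of firing so AC50 reflects decreased mean firing rate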
Outline: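 Read-out: spike count/recording length, averaged over active electrodes, then AUC across days 5, 7, 9, 12. Rat cortical cultures on MEA; continuous 12-day exposure, media and treatment renewed DIV 5, 9; DMSO baseline.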

[5] = CCTE_Shafer_MEA_dev_active_electrodes_number: CCTE's Neural Network Formation Assay for Number of Active Electrodes, Shafer Lab (AID 2284040; active = hit-call score of the fitted dose curve at least 0.9, where 1 is the maximum;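 as to AC50: potency for loss of active electrodes versus DMSO so lower counts are hits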)
Outline: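 Developing rat cortical networks on MEAs, exposed DIV 0–12. Value is the AUC of active-electrode counts (≥5 spikes/min) from days 5, 7, 9, 12, relative to DMSO.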

[6] = CCTE_Shafer_MEA_dev_burst_rate: CCTE's Neural Network Formation Assay for Burst Rate, Shafer Lab (AID 2284042);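 as to AC50: potency for loss of burst rate below DMSO control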
Outline: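 Primary rat cortical neurons on PEI-coated 48-well MEA plates (laminin added with cells at plating) (16 electrodes/well), exposed from plating to day 12, dosing renewed at DIV 5 and 9. Burst rate averaged over active electrodes, recorded DIV 5, 7, 9, 12, summarized as AUC; loss versus DMSO.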

[7] = CCTE_Shafer_MEA_dev_bursting_electrodes_number: CCTE's Neural Network Formation Assay for Number of Bursting Electrodes, Shafer Lab (AID 2284043; active = hit-call score of the fitted dose curve at least 0.9, where 1 is the maximum;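 as to AC50: potency is for loss of bursting electrodes relative to DMSO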)
Outline: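 Number of electrodes reaching ≥1 burst every 2 min was recorded at DIV 5, 7, 9 and 12 and collapsed as trapezoidal area under the curve. Cultures were rat cortical neurons on MEA plates, dosed continuously from plating with medium and treatment refreshed on DIV 5 and 9.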

[8] = CCTE_Shafer_MEA_dev_per_burst_interspike_interval: CCTE's Neural Network Formation Assay for Burst Interspike Interval, Shafer Lab (AID 2284044);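 as to AC50: potency for a decrease of within-burst interspike interval below DMSO level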
Outline: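 Readout is the average time between spikes inside single-electrode bursts, taken as a well mean across bursting electrodes. Cortical neurons from rat developed networks on MEA plates under continuous 12-day exposure; recordings on days 5, 7, 9 and 12 were integrated by trapezoidal AUC.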

[9] = CCTE_Shafer_MEA_dev_burst_duration_mean: CCTE's Neural Network Formation Assay for Mean Burst Duration, Shafer Lab (AID 2284045)
Outline: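 Mean single-electrode burst duration (first to last spike), averaged over bursting electrodes per well, then integrated as area-under-curve across recordings at days 5, 7, 9 and 12. Rat cortical cultures on MEAs, compound present from plating, refreshed at feeds.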

[10] = CCTE_Shafer_MEA_dev_interburst_interval_mean: CCTE's Neural Network Formation Assay for Mean Interburst Interval, Shafer Lab (AID 2284046);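 also: well-mean interburst interval of bursting electrodes as AUC over four recording days; curve fitted for decrease in interburst interval relative to DMSO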
Outline: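 Recordings on days 5, 7, 9 and 12 give well-mean interburst interval across actively bursting electrodes, summarized as area under the curve. Cultures: rat cortical neurons, continuous exposure from day 0, compound renewed at feeds; decrease analyzed versus DMSO.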

[11] = CCTE_Shafer_MEA_dev_inter_network_spike_interval_mean: CCTE's Neural Network Formation Assay for Mean Inter-network Spike Interval, Shafer Lab (AID 2284047)
Outline: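 Primary rat cortical neurons on 16-electrode MEA wells, exposed from plating day 0 through DIV 12, compound renewed at DIV 5 and 9 media changes. Mean interval between network-spike peaks recorded DIV 5, 7, 9, 12; collapsed as trapezoidal AUC, fitted downward versus DMSO.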

[12] = CCTE_Shafer_MEA_dev_network_spike_peak: CCTE's Neural Network Formation Assay for Mean Number of Electrodes in Network Spike, Shafer Lab (AID 2284049);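 as to AC50: fitted for loss of signal meaning fewer electrodes in network spikes than DMSO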
Outline: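 Rat cortical primary culture, 1.5 x 10^5 cells/well, 48-well MEA (16 electrodes/well). Dosing day 0 through DIV 12, full media/compound exchange DIV 5, 9. AxIS adaptive spike detection; AUC over days 5/7/9/12; loss-of-signal vs DMSO.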

[13] = CCTE_Deisenroth_AIME_384WELL_CTox_Active: Cytotoxicity Assessment (CTOX) in CCTE's 384-well Estrogen Receptor Transactivation Assay with AIME metabolic competence (metabolism positive), Deisenroth Lab (AID 2284037; active = hit-call score of the fitted dose curve at least 0.9, where 1 is the maximum;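 also: chemicals first conditioned 2 h by alginate-bound induced rat liver S9 before cells; activity means signal loss indicating cell death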)
Outline: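 Cytotoxicity in VM7Luc4E2 breast cells, 24 hour, measured as protease-substrate fluorescence loss, after 2-hour metabolic conditioning with induced rat hepatic S9 in alginate microspheres. Concentrations 0.002 - 200 uM, 10 points, bidirectional fitting.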

[14] = molecular target: Estrogen receptor (Homo sapiens) (UniProt P03372); experiment: CCTE_Deisenroth_AIME_384WELL_LUC_Inactive: CCTE's 384-well Estrogen Receptor Transactivation Assay without AIME metabolic competence (ERTA luciferase; metabolism negative), Deisenroth Lab (AID 2284038; active = hit-call score of the fitted dose curve at least 0.9, where 1 is the maximum;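 also: VM7Luc4E2 breast cells given medium preincubated 2 h with S9-free microspheres; hits raise estrogen receptor luciferase signal so potencies reflect agonists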)
Outline: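 Metabolism-negative mode: AIME lids stamped in alginate-water, no hepatic S9. 2 h chemical incubation → medium onto VM7Luc4E2 ERTA, 24 h. Readout luciferase luminescence; gain-of-signal fit vs 17beta-estradiol. Conc. 0.002 - 200 uM.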

[15] = molecular target: Estrogen receptor (Homo sapiens) (UniProt P03372); experiment: CCTE_Deisenroth_AIME_384WELL_LUC_Shift: CCTE's 384-well Estrogen Receptor Transactivation Assay with AIME metabolic competence data shift (ERTA luciferase; difference in metabolism positive and negative), Deisenroth Lab (AID 2284041);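 also: shift is response with S9 minus without S9 so positive means metabolism raised ER signal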
Outline: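 Test chemicals (0.002–200 uM, 10-point) were pre-incubated 2 h with alginate microspheres containing phenobarbital/beta-naphthoflavone-induced male Sprague Dawley rat liver S9 or water, then medium was transferred to VM7Luc4E2 cells for 24 h luciferase readout; shift = S9-positive minus S9-negative normalized response.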

DIO2 (gene 1734) = experiment: CCTE_GLTED_hDIO2: CCTE's human Deiodinase 2 (DIO2) Inhibition Assay, Great Lakes Toxicology and Ecology Division (GLTED) Lab (AID 2284050; active = hit-call score of the fitted dose curve at least 0.9, where 1 is the maximum)
Outline: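 Readout: absorbance from Sandell-Kolthoff detection of free iodide released by human DIO2 during a 3 h incubation with chemical. Cell-free format, n=3; activity fitted relative to DMSO negative control.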

Estrogen receptor (Homo sapiens), sequence (P03372 whole entry, looked up): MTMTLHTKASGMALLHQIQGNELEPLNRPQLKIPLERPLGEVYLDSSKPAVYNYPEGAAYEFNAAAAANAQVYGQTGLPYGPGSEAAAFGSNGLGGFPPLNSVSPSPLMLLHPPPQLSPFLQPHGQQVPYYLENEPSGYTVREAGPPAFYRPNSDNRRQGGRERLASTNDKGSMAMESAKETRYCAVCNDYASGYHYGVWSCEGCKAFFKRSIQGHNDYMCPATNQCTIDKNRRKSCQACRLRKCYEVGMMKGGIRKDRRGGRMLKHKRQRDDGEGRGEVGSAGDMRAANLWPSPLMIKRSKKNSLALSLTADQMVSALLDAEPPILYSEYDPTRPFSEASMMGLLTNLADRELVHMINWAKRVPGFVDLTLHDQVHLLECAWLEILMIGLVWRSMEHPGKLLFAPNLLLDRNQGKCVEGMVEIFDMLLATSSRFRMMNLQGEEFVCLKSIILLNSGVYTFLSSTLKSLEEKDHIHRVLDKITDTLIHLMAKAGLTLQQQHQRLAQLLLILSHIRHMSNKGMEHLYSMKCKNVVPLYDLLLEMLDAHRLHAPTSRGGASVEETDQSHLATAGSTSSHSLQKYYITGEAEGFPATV

## CNC(=O)Oc1cccc2ccccc12
[1]
  outcome: inactive
[2]
  outcome: inactive
[3]
  outcome: inactive
[4]
  outcome: inactive
[5]
  AC50: 15 µM (active)
[6]
  AC50: 4.84 µM (active)
  outcome: inactive
[7]
  AC50: 15 µM (active)
[8]
  outcome: inactive
[9]
  outcome: inactive
[10]
  outcome: inactive
[11]
  outcome: inactive
[12]
  AC50: 20.3 µM (active) and 22.6 µM (active)

## Cc1ccc(N=CN(C)C=Nc2ccc(C)cc2C)c(C)c1
[1]
  AC50: 20 µM (active)
[2]
  outcome: inactive
[3]
  outcome: inactive
[13]
  outcome: inactive
[14]
  outcome: inactive
[15]
  outcome: inactive

## COP(=S)(OC)SCn1nnc2ccccc2c1=O
[1]
  outcome: inactive
[2]
  outcome: inactive
[3]
  outcome: inactive
[4]
  outcome: inactive
[13]
  outcome: inactive
[14]
  outcome: inactive
[15]
  outcome: inactive
[6]
  outcome: inactive
[7]
  outcome: inactive
[8]
  outcome: inactive
[9]
  outcome: inactive
[10]
  outcome: inactive
[11]
  outcome: inactive
[12]
  AC50: 15 µM (active)

## CC(C)=CC1C(C(=O)OCc2coc(Cc3ccccc3)c2)C1(C)C (configuration not stated)
[1]
  outcome: inactive
[2]
  outcome: inactive
[3]
  outcome: inactive
[4]
  outcome: inactive
[13]
  outcome: inactive
[14]
  outcome: inactive
[5]
  outcome: inactive
[6]
  outcome: inactive
[7]
  outcome: inactive
[8]
  outcome: inactive
[9]
  outcome: inactive
[10]
  outcome: inactive
[11]
  outcome: inactive
[12]
  outcome: inactive
DIO2 (gene 1734)
  AC50: 38.5 µM (active)

## Nc1c(Cl)c(F)nc(OCC(=O)O)c1Cl
[1]
  outcome: inactive
[2]
  outcome: inactive
[3]
  outcome: inactive

## CCCCC(O)(Cn1cncn1)c1ccc(Cl)cc1Cl (configuration not stated)
[1]
  AC50: 2.23 µM (active)
[2]
  outcome: inactive
[3]
  outcome: inactive
[13]
  AC50: 162 µM (active)
[15]
  outcome: inactive

## C=C(C)CN(CC)c1c([N+](=O)[O-])cc(C(F)(F)F)cc1[N+](=O)[O-]
[1]
  outcome: inactive
[2]
  outcome: inactive
[3]
  outcome: inactive
[4]
  AC50: 12.8 µM (active)
[13]
  outcome: inactive
[14]
  outcome: inactive
[5]
  AC50: 16.9 µM (active)
[15]
  outcome: inactive
[6]
  AC50: 13.3 µM (active)
[7]
  AC50: 16.4 µM (active)
[8]
  AC50: 22.1 µM (active)
[9]
  outcome: inactive
[10]
  AC50: 22.2 µM (active)
[11]
  outcome: inactive
[12]
  AC50: 18.1 µM (active)

## COCC(=O)N(c1c(C)cccc1C)C(C)C(=O)OC (configuration not stated)
[1]
  outcome: inactive
[2]
  outcome: inactive
[3]
  outcome: inactive

## O=c1n(Cl)c(=O)n(Cl)c(=O)n1Cl
[14]
  outcome: inactive
[15]
  outcome: inactive

## COP(=S)(OC)Oc1ccc([N+](=O)[O-])c(C)c1
[4]
  outcome: inactive
[13]
  outcome: inactive
[14]
  outcome: inactive
[5]
  outcome: inactive
[15]
  outcome: inactive
[6]
  outcome: inactive
[7]
  outcome: inactive
[8]
  outcome: inactive
[9]
  outcome: inactive
[10]
  outcome: inactive
[11]
  outcome: inactive
[12]
  outcome: inactive

## N#Cc1c(Cl)cccc1Cl
[13]
  outcome: inactive
[14]
  outcome: inactive
[15]
  outcome: inactive

## Nc1c(Cl)c(Cl)nc(C(=O)O)c1Cl
[13]
  outcome: inactive
[14]
  AC50: 14.3 µM (active)
[15]
  AC50: 5.4 µM (active)

## Cc1cc(C)nc(Nc2ccccc2)n1
[14]
  outcome: inactive
[15]
  outcome: inactive

## COP(=O)(OC)O/C(C)=C/C(=O)N(C)C
[4]
  outcome: inactive
[5]
  outcome: inactive
[6]
  outcome: inactive
[8]
  outcome: inactive
[9]
  outcome: inactive
[10]
  outcome: inactive
[11]
  outcome: inactive
[12]
  outcome: inactive

## COC(=O)NC(=S)Nc1ccccc1NC(=S)NC(=O)OC
[13]
  outcome: inactive
[14]
  outcome: inactive
[15]
  outcome: inactive

## CN=C=S
[13]
  outcome: inactive
[14]
  outcome: inactive
[15]
  outcome: inactive

## CNC(=O)N(C)c1nnc(C(C)(C)C)s1
[14]
  outcome: inactive
[15]
  outcome: inactive
